Assay [1] addresses 6-phosphogluconate dehydrogenase, decarboxylating (Homo sapiens) (UniProt P52209). Kind of assay: 6PGD enzyme inhibitors, primary screen, biochemical, human, recombinant enzyme, NADPH absorbance (AID 1159550). The conditions noted are these: recombinant 6PGD, NADPH absorbance 341 nm; at 10 µM; stronger effect = higher value.
The target in assay [2] is Mitogen-activated protein kinase 7 (Homo sapiens) (UniProt Q13164). Kind of assay: ERK5 transactivation activators in reporter cells, primary screen, cell-based, HTS (AID 1508626;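 active = luciferase signal above three times the same-plate solvent-only control wells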;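 also: luciferase driven by Gal4-ERK5 fusion binding five Gal4 sites before minimal TATA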). Conditions: HeLa Gal4-ERK5 transactivation, 18 h, at 5 µM, stronger effect = higher value.

The term inhibition denotes the change of the read-out against control, counted positive when it falls.

Unmarked numbers belong to inactive results. Activity calls are given as the source filed them.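 The calls were made as follows, unless noted: active = at least 20% inhibition of 6-phosphogluconate dehydrogenase activity; inactive = the rest.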

Chain of 6-phosphogluconate dehydrogenase, decarboxylating (Homo sapiens) (P52209 whole entry, looked up, the tested form may be a part): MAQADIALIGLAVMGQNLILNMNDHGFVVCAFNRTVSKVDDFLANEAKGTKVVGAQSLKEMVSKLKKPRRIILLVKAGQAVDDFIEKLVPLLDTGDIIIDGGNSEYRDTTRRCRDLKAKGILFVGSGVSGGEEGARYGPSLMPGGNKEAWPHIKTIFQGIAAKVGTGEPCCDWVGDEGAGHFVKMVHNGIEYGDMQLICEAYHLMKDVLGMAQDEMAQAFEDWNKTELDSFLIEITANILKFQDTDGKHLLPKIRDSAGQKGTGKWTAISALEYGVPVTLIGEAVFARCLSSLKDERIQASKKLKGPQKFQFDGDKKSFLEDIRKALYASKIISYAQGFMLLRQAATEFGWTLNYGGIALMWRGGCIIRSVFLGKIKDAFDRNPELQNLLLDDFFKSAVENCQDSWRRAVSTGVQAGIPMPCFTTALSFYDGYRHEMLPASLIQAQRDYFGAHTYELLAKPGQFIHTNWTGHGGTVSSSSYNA
Chain of Mitogen-activated protein kinase 7 (Homo sapiens) (Q13164 whole entry, looked up, the tested form may be a part): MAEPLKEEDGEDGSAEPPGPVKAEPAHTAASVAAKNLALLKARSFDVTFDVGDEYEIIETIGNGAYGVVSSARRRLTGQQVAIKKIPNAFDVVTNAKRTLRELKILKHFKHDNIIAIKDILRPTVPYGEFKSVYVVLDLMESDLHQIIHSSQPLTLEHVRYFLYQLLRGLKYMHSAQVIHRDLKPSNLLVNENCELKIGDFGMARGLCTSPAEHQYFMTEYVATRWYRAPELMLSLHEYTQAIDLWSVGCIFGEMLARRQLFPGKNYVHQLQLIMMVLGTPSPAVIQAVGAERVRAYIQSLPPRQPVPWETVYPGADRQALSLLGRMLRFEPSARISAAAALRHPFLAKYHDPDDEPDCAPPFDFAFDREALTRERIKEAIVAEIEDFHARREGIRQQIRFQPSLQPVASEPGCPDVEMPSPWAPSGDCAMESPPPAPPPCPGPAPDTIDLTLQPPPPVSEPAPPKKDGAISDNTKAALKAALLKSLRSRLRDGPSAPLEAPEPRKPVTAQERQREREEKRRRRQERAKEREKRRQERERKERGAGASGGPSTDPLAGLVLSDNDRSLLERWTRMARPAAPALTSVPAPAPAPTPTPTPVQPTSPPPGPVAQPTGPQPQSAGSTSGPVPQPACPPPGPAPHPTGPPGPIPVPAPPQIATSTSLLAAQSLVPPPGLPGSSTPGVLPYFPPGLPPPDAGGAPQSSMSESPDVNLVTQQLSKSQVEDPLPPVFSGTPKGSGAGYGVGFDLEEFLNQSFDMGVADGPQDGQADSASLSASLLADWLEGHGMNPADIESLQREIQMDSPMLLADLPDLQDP

`COC(=O)CC1C(C)(C)C(OC(C)=O)[C@@H]2[C@@H](OC(C)=O)[C@]34O[C@@]2(O)[C@]1(C)C3CC[C@]1(C)C4=CC(=O)O[C@H]1c1ccoc1` (stereo partly drawn): the inhibition in assay [1] was -1.28%. In addition, the luciferase signal in assay [2] was 12 AU.

`CC(C)=CCc1c(O)cc2occ(-c3ccc4c(c3)OCO4)c(=O)c2c1O`: the inhibition in assay [1] was -0.247%. Moreover, the luciferase signal in assay [2] is 104 AU.

In the case of `C/C=C(/C)C(=O)O[C@@H]1c2c(ccc3ccc(=O)oc23)OC(C)(C)[C@@H]1OC(C)=O`, the inhibition in assay [1] was 4.61%. Further, the luciferase signal in assay [2] is 56 AU.

As to `CC(=O)N1CCC[C@H]1C(=O)O`, in assay [1], the inhibition was 11.4%. Also, in assay [2], the luciferase signal is 52 AU.

Consider `O=C(Cc1ccccc1)NO`, for which the inhibition in assay [1] is -18.4%. Moreover, the luciferase signal in assay [2] was 68 AU.

As for `CC1(C)C[C@@H]2C(=O)CC[C@H]3O[C@]3(C)CC[C@H]21`, the inhibition in assay [1] was 14.4%. Also, the luciferase signal in assay [2] was 44 AU.

For the compound `COc1ccc(-c2cc(=O)c3ccccc3o2)cc1`, the inhibition in assay [1] was -3.26%. Further, the luciferase signal in assay [2] was 112 AU.

For the compound `COc1cccc2c1CCC1=CC(=O)CC[C@@]12C`, the inhibition in assay [1] is -1.6%. The luciferase signal in assay [2] was 40 AU.

Consider `CC(=O)O[C@@H]1CC(=O)[C@@]2(C)C(CC(=O)[C@]3(C)C2CC[C@@]2(C)[C@H](c4ccoc4)OC(=O)C4OC423)C1(C)C` (stereo partly drawn), for which the inhibition in assay [1] was 9.95%. In addition, the luciferase signal in assay [2] was 24 AU.

`O=c1oc2ccccc2cc1O`: the inhibition in assay [1] is 15.9%. Further, in assay [2], the luciferase signal is 36 AU.

Turning to `COc1cc2c3cc1Oc1c(OC)c(OC)cc4c1[C@@H](Cc1ccc(O)c(c1)Oc1ccc(cc1)C[C@@H]3N(C)CC2)N(C)CC4`, the inhibition in assay [1] is 14.7%. The luciferase signal in assay [2] was 64 AU.

Consider `C[C@H]1[C@H](C)CC[C@]2(C(=O)O)CC[C@]3(C)C(=CC[C@@H]4[C@@]5(C)C[C@@H](O)[C@H](O)[C@@](C)(CO)[C@@H]5[C@H](O)C[C@]43C)[C@H]12`, for which the inhibition in assay [1] was 2.44%. Also, the luciferase signal in assay [2] was 48 AU.

As to `COC(=O)CC[C@@H](C)[C@H]1CC[C@H]2[C@@H]3[C@H](O)C[C@@H]4C[C@H](O)CC[C@]4(C)[C@H]3C[C@H](O)[C@]12C`, the inhibition in assay [1] was -4.15%. Moreover, in assay [2], the luciferase signal is 252 AU (active).

For the compound `CC1(C)CC[C@]2(C)CC[C@]3(C)C(=CC[C@@H]4[C@@]5(C)CC[C@H](O)C(C)(C)[C@@H]5CC[C@]43C)[C@@H]2C1`, the inhibition in assay [1] is 10.2%. Also, the luciferase signal in assay [2] is 20 AU.

For the compound `O=C(O)CN(CC(=O)O)Cc1cc2c(cc1O)Oc1cc(O)c(CN(CC(=O)O)CC(=O)O)cc1C21OC(=O)c2ccccc21`, the inhibition in assay [1] is -1.59%. Moreover, in assay [2], the luciferase signal is 140 AU.

Turning to `COc1ccc(-c2cc(=O)c3ccccc3o2)cc1OC`, the inhibition in assay [1] is -3.02%. Further, the luciferase signal in assay [2] is 76 AU.

Take `CC1(C)C2CC(=O)O[C@@]3(C)C4=CC(=O)O[C@@H](c5ccoc5)[C@]4(C)CCC3[C@@]2(C)C=C[C@H]1O` (stereo partly drawn): the inhibition in assay [1] was 9.39%. For the same compound, in assay [2], the luciferase signal was 20 AU.

Turning to `COC(=O)C[C@H]1C2(C)CC34OC5(C)O[C@@]6([C@H](OC)C(OC(=O)C(C)C)[C@]7(C)C(/C(=C(/OC)C(C)C)C(=O)O[C@H]7c7ccoc7)[C@@]6(O5)[C@H](OC)[C@@]3(OC)C2OC(C)=O)[C@]14C` (stereo partly drawn), the inhibition in assay [1] was -3.86%. In assay [2], the luciferase signal was 20 AU.

For the compound `O=C1CC[C@]23/C=C\C(=O)NCCCCNCCCNC(=O)/C=C\c4ccc(c2c4)O[C@@H]3C1`, the inhibition in assay [1] is -0.518%. In assay [2], the luciferase signal was 36 AU.

Regarding `CC(=O)O[C@@H]1C[C@H]2C(C)(C)[C@@H](O)CC[C@]2(C)[C@H]2CC[C@@]3(C)[C@H](c4ccoc4)OC(=O)[C@H]4O[C@]43[C@@]21C`, in assay [1], the inhibition is -6.19%. Moreover, the luciferase signal in assay [2] was 108 AU.

Regarding `O=C1C=C(O)c2ccccc2C1=O`, the inhibition in assay [1] is 5.16%. Further, the luciferase signal in assay [2] is 44 AU.

Regarding `COC1[C@H](O)[C@@H](O)C(O)[C@H](O)[C@H]1O` (stereo partly drawn), in assay [1], the inhibition was -7.09%. The luciferase signal in assay [2] was 136 AU.

Regarding `CC1CCC(C(C)C)C(OC(=O)c2ccccc2)C1` (stereo not drawn), the inhibition in assay [1] is 3.54%. For the same compound, the luciferase signal in assay [2] was 48 AU.

As for `COc1ccc(-c2cc(=O)c3c(O)c(OC)c(O[C@@H]4O[C@H](CO[C@@H]5O[C@@H](C)[C@H](O)[C@@H](O)[C@H]5O)[C@@H](O)[C@H](O)[C@H]4O)cc3o2)cc1`, the inhibition in assay [1] is -2.78%. Moreover, the luciferase signal in assay [2] is 76 AU.

For the compound `C=C(C)CCCC(C)CCOC(C)=O` (stereo not drawn), in assay [1], the inhibition was 8.09%. The luciferase signal in assay [2] is 68 AU.

On to `CCC(C)C(=O)OC1[C@@H]2CC3=C4CC(=O)O[C@@H](c5ccoc5)[C@]4(C)CCC3[C@@](C)(C2=O)[C@@H](CC(=O)OC)C1(C)C` (stereo partly drawn), for which the inhibition in assay [1] was 6.33%. Moreover, the luciferase signal in assay [2] is 116 AU.

As to `COC(=O)C[C@H]1C(C)(C)[C@H](OC(C)=O)[C@@H]2CC3=C4CC(=O)O[C@@H](c5ccoc5)[C@]4(C)CC[C@@H]3C1(C)C2=O`, the inhibition in assay [1] was 7.02%. Further, in assay [2], the luciferase signal was 24 AU.

Regarding `CC1C2[C@]3(CC[C@H]1C)CCC1(C)[C@@]2(C=CC2[C@@]4(C)CC[C@H](O)C(C)(C)C4CC[C@]21C)OC3=O` (stereo partly drawn), the inhibition in assay [1] is 5.53%. Also, in assay [2], the luciferase signal is 56 AU.

With `CC(=O)OC[C@H]1O[C@@H](Oc2cc(OC(C)=O)c3c(=O)cc(-c4ccc(OC(C)=O)cc4)oc3c2)[C@H](OC(C)=O)[C@@H](OC(C)=O)[C@@H]1OC(C)=O`, the inhibition in assay [1] was 6.51%. Further, the luciferase signal in assay [2] is 80 AU.
